# According to PubChem BioAssay (Tox21):
# Several values for one entry are separate records, joined by “and”; a condition that tells them apart may be missing. Equal values may be shown once. Activity calls are given as the source filed them. Calls come from the whole dose curve.
# Test: qHTS assay to identify small molecule agonists of the estrogen related receptor (ERR) signaling pathway from Tox21 library (AID 1224849); note: nearly all actives have a fitted effect of over 15% in size
# Conditions: ERR reporter cell line, ONE-Glo luciferase, 18 h; at 92.4 µM (top of the series) unless noted
# From the text: National Center for Advancing Translational Sciences [NCATS]
# NIH Chemical Genomics Center [NCGC]
# U.S. Environmental Protection Agency [EPA]
# National Institutes of Environmental Health Sciences [NIEHS]
# National Toxicology Program [NTP]
# Estrogen related receptors (ERRs), the first orphan nuclear receptors discovered, play an important role in the control of cellular energy metabolism. ERRs are required for high-energy production in response to the environmental challenges. ERR-alpha was also identified as an adverse marker for breast cancer progression; ERR-alpha-positive tumors have a poor prognosis. To screen and to identify environmental compounds that perturb the ERR signaling pathways could provide valuable information for potential therapeutic or preventive measures in the treatment of metabolic disease. For identifying ERR agonists, ERR cell line (provided by NTP) has been used to screen Tox21 10K library.
# The ERR cells were dispensed at 2,000 cells/5 ul/well in 1536-well white plates using a Multidrop dispenser. After the assay plates were incubated at a 37 C/5% CO2 incubator for 6 hours, 23 nL of compounds dissolved in DMSO, positive and negative controls or DMSO only was transferred to the assay plate by a pin tool. The plates were incubated at 37 C for 18 hours. 4 ul/well of One-Glo reagent was added into the assay plates using a Flying Reagent Dispenser. After 30-minute incubation at room temperature, the luminescence intensity in the plates was measured using a ViewLux plate reader.
# % is set by controls: 0 for no effect and ±100 for the full control effect.
row,Structure (SMILES),"activity change, positive = activation"
1,COC1=CC(=O)O[C@@H](/C=C/c2ccccc2)C1,12.9% (inactive)
2,CC(C)c1ccc(O)cc1,-0.432% (inactive)
3,CCCOC(=O)c1cncn1C(C)c1ccccc1 (stereo not given),0.709% [at 42.5 µM] (inactive)
4,COc1ccc(C=O)cc1O,2.88% (inactive)
5,O=C(O)CBr,-0.0549% (inactive)
6,COc1ccccc1OC,2.11% (inactive)
7,O=C1C2CC=CCC2C(=O)N1SC(Cl)(Cl)Cl (stereo not given),-8.8% (inactive) and -75.3% (inactive)
8,CCCC(C)(COC(N)=O)COC(N)=O,0.442% (inactive)
9,CON(C)C(=O)Nc1ccc(Br)c(Cl)c1,0.491% (inactive)
10,Cc1ccc(S(=O)(=O)N[C@@H](CCCCN)C(=O)CCl)cc1,0.318% [at 42.5 µM] (inactive)
11,CS(=O)(=O)c1ccc(C(=O)C2C(=O)CCCC2=O)c(Cl)c1COCC(F)(F)F,-5.95% (inactive)
12,CC(=O)OCC1=C(C(=O)O)N2C(=O)[C@@H](N)[C@H]2SC1,9.57% [at 19 µM] (inactive)
13,CCC(C)(C#N)N=NC(C)(C#N)CC (stereo not given),3.15% (inactive)
14,COc1cc(CC(C)N)cc(OC)c1OC (stereo not given),12.1% (inactive)
15,Cn1c(CCCC(=O)O)nc2cc(N(CCCl)CCCl)ccc21,-8.11% [at 42.5 µM] (inactive)
16,Nc1c(Cl)c(F)nc(OCC(=O)O)c1Cl,0.0677% (inactive)
17,CCCCCCC1CCOC1=O (stereo not given),0.0938% (inactive)
18,CC[C@@H](CO)NC(=O)[C@@H]1C=C2c3cccc4c3c(cn4C)C[C@H]2N(C)C1,0.637% [at 42.5 µM] (inactive)
19,CCCN1CCC[C@@H]2Cc3[nH]ncc3C[C@H]21,0.879% [at 42.5 µM] (inactive)
20,O=C(Cl)/C=C/C(=O)Cl,-12% (inactive)

row,Structure (SMILES),"activity change, positive = activation"
1,CCOC(=O)C(SP(=S)(OC)OC)c1ccccc1 (stereo not given),-11.8% (inactive)
2,C=CC(=O)OCCN(C)C,3.26% (inactive)
3,C#CCOC(=O)/C=C(C)/C=C/CC(C)CCCC(C)C (stereo not given),0.281% (inactive)
4,C=C1CC[C@@]2(O)[C@H]3Cc4ccc(O)c5c4[C@@]2(CCN3CC2CC2)[C@H]1O5,8.21% [at 42.5 µM] (inactive)
5,CCSC(=O)Cl,13.4% (inactive)
6,Cl/C=C/CCl,5.39% (inactive)
7,CC(Cc1ccccc1)NCCn1cnc2c1c(=O)n(C)c(=O)n2C (stereo not given),-15.8% (inactive)
8,CCC1(CC)C(=O)C=CNC1=O,4.55% [at 42.5 µM] (inactive)
9,CC[C@@H](CO)NC(=O)[C@@H]1C=C2c3cccc4[nH]cc(c34)C[C@H]2N(C)C1,-0.565% [at 42.5 µM] (inactive)
10,CCN(CC)C1CCCCC1,0.2% (inactive)
11,CCCC[N+](=O)[O-],-0.684% (inactive)
12,O=C(CCl)NCO,7.02% (inactive)
13,BrCCc1ccccc1,0.561% (inactive)
14,C[C@]12C=CC(=O)C=C1CC[C@@H]1[C@@H]2CC[C@@]2(C)[C@H]1CC[C@]2(C)O,-17.6% [at 42.5 µM] (inactive)
15,CCC(C)C(C)(COC(N)=O)COC(N)=O (stereo not given),1.95% [at 42.5 µM] (inactive)
16,CCN[C@@H](C)Cc1ccccc1,9.72% (inactive)
17,CCN(CC)CCOC(=O)C(O)(c1ccccc1)c1ccccc1,2.32% [at 42.5 µM] (inactive)
18,CC(C)(N)Cc1ccccc1Cl,-8.42% [at 42.5 µM] (inactive)
19,CNC(=O)Oc1ccccc1C(C)C,1.9% (inactive)
20,CN(C)C(=O)Oc1cc(OC(=O)N(C)C)cc(C(O)CNC(C)(C)C)c1 (stereo not given),0.805% [at 42.5 µM] (inactive)
